hcDAF-12 act = activates DAF-12 receptor from parasite H. contortus; HEK293 hcDAF-12 lit1-tk-luc reporter, luminescence; 0% DMSO, 100% Δ7-dafachronic acid; 370,000 compounds, 1.4% hits; AID 652067; activation, % at 6.8 µM;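 active = activation above the mean of all tested compounds plus 3 SD, cut at about 5.5% in these data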;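 also: 100% = response to 3 µM Δ7-dafachronic acid high control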
hgDAF12 agonist = activates the H. glycines DAF-12 receptor ligand-binding domain | AID 687014 | activation, % at 6.8 µM | HEK293 GAL4-hgDAF12 UAS-luciferase reporter, agonist luminescence; normalized to butyrate control | 370,000 compounds, 1.8% hits;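 active = activation above a cutoff set at the mean of all screened compounds plus 3 SD, cut at about 10% in these data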;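 also: 0% = DMSO wells and 100% = sodium butyrate wells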
DAX1 inh-1 = blocks DAX1 repression of SF-1 activated StAR promoter. 370,000 compounds, 1.1% hits. AID 652010. HEK293T StAR-luciferase reporter, SF-1/DAX-1 repression relief. inhibition, % at 6.8 µM;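 active = inhibition above the mean over all tested compounds plus 3 SD, cut at about 3.6% in these data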;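 also: 0% = DAX-1 cells with DMSO and 100% = cells lacking DAX-1 with DMSO; higher inhibition means more luminescence from relief of DAX-1 repression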
DAX1 inh-2 = inhibitors of human orphan nuclear receptor DAX1 (NR0B1). P51843. HEK293 Gal4-DAX1 luciferase reporter, luminescence. inhibition, % at 6.75 µM. 340,000 compounds, 0.99% hits. AID 504766;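 active = inhibition above the mean over all tested compounds plus 3 SD, cut at about 4.2% in these data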;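 also: 0% = DAX1-transfected cells with DMSO and 100% = empty-vector control cells with DMSO; inhibition shows as a rise in luminescence from relieved DAX1 repression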
ssDAF12 agonist = activators of S. stercoralis DAF-12 nuclear receptor. HEK293 ssDAF-12/GRIP1 lit1-tk-luc reporter, luminescence; % of 3 µM dafachronic acid response. activation, % at 6.8 µM. 370,000 compounds, 1% hits. AID 652126;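 active = activation above the mean over all tested compounds plus 3 SD, cut at about 0.9% in these data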;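 also: 0% = DMSO-only wells and 100% = 3 µM delta7-dafachronic acid wells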
LXRb hcDAF ctr = activates human LXR-beta, counter-screen for hcDAF-12 agonists; HEK293 Gal4-LXR tk-luc reporter, luminescence, 24 h; normalized: DMSO 0%, positive control 100%; AID 743027; shares compounds with hcDAF-12 act; activation, % at 6.8 µM; 3,400 tested, under 10 active;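 active = mean percent activation of the reporter above a cutoff set as the average over tested compounds plus their standard deviation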
Target sequence (P55055 whole entry, looked up, the tested form may be a part): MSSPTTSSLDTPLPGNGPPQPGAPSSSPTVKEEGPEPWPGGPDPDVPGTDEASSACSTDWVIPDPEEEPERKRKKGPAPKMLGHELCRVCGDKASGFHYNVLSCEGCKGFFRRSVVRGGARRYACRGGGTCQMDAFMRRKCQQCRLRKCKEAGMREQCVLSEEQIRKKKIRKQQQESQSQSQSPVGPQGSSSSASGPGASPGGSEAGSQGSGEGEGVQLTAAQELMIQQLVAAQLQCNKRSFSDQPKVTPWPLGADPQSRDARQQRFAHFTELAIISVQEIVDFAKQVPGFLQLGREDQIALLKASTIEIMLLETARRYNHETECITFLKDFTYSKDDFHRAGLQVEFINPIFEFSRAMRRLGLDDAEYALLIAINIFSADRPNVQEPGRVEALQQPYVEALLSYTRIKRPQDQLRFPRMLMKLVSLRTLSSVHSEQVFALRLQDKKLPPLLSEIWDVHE
hcDAF12 ag = confirmation of H. contortus DAF-12 agonists. shares compounds with hcDAF-12 act. 3,400 compounds, 61% hits. HEK293 hcDAF-12 lit1-tk-luc reporter, luminescence; % of Δ7-dafachronic acid response. AID 743032. activation, % at 6.8 µM;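 active = mean activation across triplicate tests above the threshold derived from the earlier primary screen, cut at about 5.5% in these data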;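 also: 0% = DMSO only wells and 100% = 3 µM Δ7-dafachronic acid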
* hit, by the source's call; · = no result shown. This is a sample that favours compounds with a hit; in the whole collection about 4.1% have one here.

SMILES	hcDAF-12 act	hgDAF12 agonist	DAX1 inh-1	DAX1 inh-2	ssDAF12 agonist	LXRb hcDAF ctr	hcDAF12 ag
O=C(NCCc1ccc(F)cc1)c1cccc(NC(=O)c2ccccc2)c1	-2.0	-3.3	0.2	-1.0	-1.3	·	·
CCCCn1cnc2c(sc3nc4c(cc32)CSC(C)(C)C4)c1=O	7.0*	12.8*	1.2	3.2	-0.5	1.2	5.6*
Clc1ccccc1-c1nc2ccccc2[nH]1	1.5	8.0	0.4	0.8	-0.4	·	·
CC(=O)Nc1ccc2nc(NC(=O)c3ccco3)sc2c1	6.7*	10.3	2.5	1.7	-0.3	1.1	10.0*
O=C(CNS(=O)(=O)c1ccc(Cl)s1)N1CCN(c2ccccn2)CC1	-2.6	-2.3	-1.1	·	-1.9	·	·
COCCNC(=O)c1ccc(N2CC3CC(C2)c2cccc(=O)n2C3)c(NC(=O)c2ccccc2Br)c1 (configuration not stated)	-0.6	-0.9	0.6	0.5	-1.5	·	·
CCC1CCCCN1CCCNC(=O)c1ccc2c(c1)NC(=O)CN2C (configuration not stated)	8.8*	-0.4	-0.6	0.8	-0.8	-0.3	-1.2
COc1ccc2nc(C)cc(Nc3ccc(N4CCN(C)CC4)cc3)c2c1	12.5*	4.7	0.0	-0.8	0.9*	1.0	11.9*
CN(C)S(=O)(=O)c1ccc(C(=O)Oc2ccccc2)cc1	12.0*	2.1	-0.6	0.9	-1.2	-0.1	0.7
COc1cccc(-c2csc(NC3OC(=O)c4c3ccc(OC)c4OC)n2)c1 (configuration not stated)	4.1	2.8	0.4	·	-0.1	·	·
Cc1cccc(N2C(=O)c3cccc4c(N5CCCCC5)c([N+](=O)[O-])cc(c34)C2=O)c1C	1.6	-1.0	0.1	-1.2	-0.6	·	·
N#Cc1c(SCC(=O)Nc2nc3ccccc3s2)sc2c(O)cc(=O)[nH]c12	7.9*	3.8	0.7	-1.1	0.8	0.2	5.1
Cc1ccc(-c2nc3cc(N)ccc3o2)cc1	9.8*	13.0*	3.6*	-0.7	0.8	1.8	9.2*
COc1ccccc1C(=O)Nc1ccc(N2CCCCC2)cc1	13.1*	11.1*	3.5	3.3	2.7*	1.1	13.8*
C=CCOc1c(CNc2cccc(C(=O)O)c2)cccc1OC	7.3*	9.3	2.6	1.3	0.2	0.5	2.8
CC(=O)Oc1ccc(-c2csc(Nc3ccc(Cl)cn3)n2)cc1	-2.0	3.0	0.3	-0.1	-1.4	·	·
COc1cccc(-c2ccc(NC(=O)C3CCCN(Cc4cc(C)[nH]n4)C3)cc2)c1 (configuration not stated)	7.0*	3.3	-0.1	0.2	-0.5	-0.2	0.0
Cc1cccc(-c2cc3nc(C)cc(C)n3n2)c1	8.6*	7.6	2.6	0.9	1.6*	1.4	10.7*
Cc1ccc(OC(C)C(=O)N2CCc3ccccc32)cc1 (configuration not stated)	9.4*	1.1	0.7	-0.6	-0.1	-0.1	2.7
CCOC(=O)CNC(=O)CSc1nc(C)cc(C)c1C#N	-1.3	0.6	-0.6	-0.2	-1.4	·	·
CCCc1cc2c(=O)c(-c3ccc4c(c3)OCCO4)coc2cc1OC(=O)c1ccco1	0.6	2.3	0.4	1.0	0.1	·	·
COC(=O)c1cc(-c2ccc(C(C)(C)C)cc2)c(=O)n2c1CCC2	7.1*	-1.2	0.6	·	-0.7	-0.3	1.5
Cc1ccc(NC(=S)N2CCCC(CO)C2)c(C)c1 (configuration not stated)	6.9*	11.2*	1.6	1.7	-0.1	0.0	2.4
CSc1nc(-c2ccc(C)cc2)nc(N)c1C#N	8.5*	4.5	0.6	3.2	2.2*	0.6	7.8*
CN=c1scc(-c2ccccc2F)n1/N=C/c1ccc(O)c(O)c1O	7.2*	6.0	3.1	-2.3	0.6	1.3	16.3*
Clc1cccc(-c2nc(-c3ccccn3)no2)c1	9.7*	4.5	1.0	-4.6	-0.2	1.1	11.8*
O=C(NC(=S)Nc1nc(-c2ccccc2)cs1)c1cccs1	8.2*	2.9	0.0	0.1	-0.3	-0.2	5.3
COc1cc(/C=N/Nc2ccccn2)ccc1O	7.3*	12.1*	2.3	4.3*	0.0	0.8	7.6*
Cc1ccc(C(=O)N2CCC[C@@H]2C(=O)N2CCC[C@@H]2C(=O)NCc2ccccc2)cc1C	-0.4	0.2	0.3	·	-0.9	·	·
Cc1cccc(COC[C@H](CC(C)C)N2CCN(C(=O)c3ccc(C(F)(F)F)cc3)CCC2=O)c1	-1.2	-1.3	-1.4	·	-1.4	·	·

Compound activity as filed in PubChem BioAssay.
